# Screening results (PubChem BioAssay)
# Hits are enriched below; roughly 3.5% of the tested compounds scored in any of these assays.
# MITF primary: MITF inhibitors, primary screen, biochemical, AlphaScreen, human | AID 1259374, 2018 | 650,000 tested, 0.91% active | Microphthalmia-associated transcription factor (Homo sapiens), O75030 | inhibition, % at 2.6 µM | AlphaScreen MITF homodimerization, bead proximity signal; in the data active = inhibition above about 50%;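 also: 0% = vehicle wells with protein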
# Target sequence (O75030 whole entry, looked up): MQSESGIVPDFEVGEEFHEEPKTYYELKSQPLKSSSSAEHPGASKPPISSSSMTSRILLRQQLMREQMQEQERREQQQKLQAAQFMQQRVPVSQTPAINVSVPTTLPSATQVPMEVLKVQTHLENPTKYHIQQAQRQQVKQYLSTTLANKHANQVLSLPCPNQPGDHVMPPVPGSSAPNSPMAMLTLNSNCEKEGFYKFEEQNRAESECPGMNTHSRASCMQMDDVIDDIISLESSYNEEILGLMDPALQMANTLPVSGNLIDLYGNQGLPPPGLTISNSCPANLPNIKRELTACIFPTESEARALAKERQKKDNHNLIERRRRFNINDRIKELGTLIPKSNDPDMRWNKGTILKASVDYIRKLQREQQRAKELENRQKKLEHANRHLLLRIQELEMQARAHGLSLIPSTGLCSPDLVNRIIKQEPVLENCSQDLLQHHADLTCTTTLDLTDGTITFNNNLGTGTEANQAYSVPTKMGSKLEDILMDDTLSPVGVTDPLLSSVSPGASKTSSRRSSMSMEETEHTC
# GPR151 activ: activators of human GPR151, primary screen, cell-based, PathHunter beta-arrestin, luminescence; 650,000 tested, 1% active; PathHunter beta-arrestin GPR151 cells; activation, % at 11.2 µM; G-protein coupled receptor 151 (Homo sapiens), Q8TDV0; AID 1508602, 2020; in the data active = activation above about 4.9%;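 also: 0% = median of compound wells and 100% = cells with positive control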
# FBW7 act: FBW7 E3 ligase activators, primary screen, biochemical, AlphaScreen, human. F-box/WD repeat-containing protein 7 (Homo sapiens), Q969H0. AlphaScreen FBW7–phospho-cyclin E peptide binding, activator screen. normalized activity (activation), % at 26.1 µM. 650,000 tested, 0.13% active. AID 1259310, 2017; in the data active = normalized activity above about 1.9%;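 also: purified mutant Fbw7 with reduced substrate affinity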
# TEAD-YAP inh: TEAD-YAP interaction inhibition, primary screen, TEAD-YAP interaction inhibitor project, luminescence, HEK-TIYL cells. TEAD-Gal4/YAP UAS-luciferase luminescence. inhibition, % at 9.12 µM. 640,000 tested, 1.4% active; in the data active = inhibition above about 32%;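 also: 0% = median of test compound wells and 100% = reference inhibitor wells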
# GPR151 conf act: GPR151 activators, triplicate retest, confirmation, cell-based, PathHunter beta-arrestin, luminescence | shares compounds with GPR151 activ | GPR151 PathHunter beta-arrestin cells, 90 min; % of EA-reagent control over plate median | activation, % at 11.2 µM | 6,700 tested, under 10 active;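 active = mean percent activation across replicates above the confirmation screen cutoff of 4.91%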
# GPR119 ag: GPR119 activators in beta-arrestin cells, counter-screen for GPR151 activator project, cell-based, PathHunter beta-arrestin, luminescence, triplicate | activation, % at 11.2 µM | 90 min; 0 = compound-well median, 100 = enzyme-acceptor control | shares compounds with GPR151 activ | 6,700 tested, 0.3% active | AID 1508611, 2020;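 active = mean percent activation in the counterscreen above 29.09%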;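 also: counterscreen on off-target GPR119 to flag nonselective hits from the GPR151 activator screen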
# * marks the source's active call; other numbers are inactive results; nt = no result given.
SMILES,MITF primary,GPR151 activ,FBW7 act,TEAD-YAP inh,GPR151 conf act,GPR119 ag
COc1cccc(N=Nc2c(C)[nH][nH]c2=O)c1,8,-6,0,-9,nt,nt
COc1cccc(OC)c1C(=O)Nc1ncc([N+](=O)[O-])s1,11,5.7*,0,5,0,-9
CC(c1ccccc1)N1C(=O)CC(Nc2ccc(N3CCOCC3)cc2)C1=O (stereo unspecified),8,7.2*,-1,1,0,13
Cc1cccc(N2N=C(c3ccccc3)CC2=O)c1C,6,8.8*,0,14,-1,10
Cc1nccn1CCN(C)c1nc2nonc2nc1NCc1ccccc1,7,12*,0,2,0,2
CCOC(=O)c1c2c(n3ccc(C)cc13)C(=O)c1ccccc1C2=O,10,-1,0,-1,nt,nt
O=C(CC(=O)c1ccccc1O)c1ccc(Br)cc1,-9,5.4*,0,-30,-1,-8
CCC(=O)Nc1ccccc1C(=O)Nc1cccc(C)c1C,-2,1,0,2,nt,nt
COc1ccc2nc(Cl)c(C3CC(c4ccc(C)cc4)=NN3C(=O)c3ccco3)cc2c1 (stereo unspecified),-5,0,0,-3,nt,nt
Cc1ccc(Oc2ncnc3scc(-c4ccc(Cl)cc4)c23)cc1C,-19,0,0,-14,nt,nt
CS(=O)(=O)N(CC(=O)NC1CC2CCC1C2)c1ccc(F)c(Cl)c1 (stereo unspecified),10,7.8*,0,1,0,-5
CCC(C)CC(=O)N1CCc2nnc(CNC(=O)CCc3cccnc3)n2CC1 (stereo unspecified),6,9.0*,0,4,0,-6
CCCOc1ccc(C(CC(=O)O)NC(=O)c2ccc(OCC)cc2)cc1 (stereo unspecified),-10,-1,0,-5,nt,nt
CCOC(=O)C1(Cc2cccc(OC)c2)CCN(CCO)CC1,15,7.9*,0,3,0,6
Cc1cc(NC(=O)C(C)n2cc([N+](=O)[O-])cn2)ccc1Br (stereo unspecified),10,5.2*,0,-3,1,9
O=C(O)CCCn1c(=O)oc2ccccc21,4,0,2,-2,nt,nt
Cc1cc(N2CCOCC2)nc(NCc2ccccc2)n1,13,1,0,7,nt,nt
CN(Cc1ccccc1)S(=O)(=O)c1ccc(NS(C)(=O)=O)cc1,10,5.7*,0,2,-1,-11
Brc1cncc(-c2cc(NCc3cccnc3)nc(-c3ccccc3)n2)c1,-15,0,0,1,nt,nt
O=[N+]([O-])c1ccc(C(O)CNCCCN2CCOCC2)cc1 (stereo unspecified),-1,7.0*,0,12,-1,-11
Cc1cccc(NC(=O)CN(C)S(=O)(=O)c2ccc3c(c2)C(C)(C)C(=O)N3C)c1C,5,1,0,10,nt,nt
O=C(c1ccc(C(=O)n2nnc3ccccc32)cc1)n1nnc2ccccc21,3,-1,0,-8,nt,nt
Cc1cnc(-c2c(C)nn(C)c2C)nc1NCCc1ccc(O)cc1,1,5.7*,0,-1,1,5
COc1ccc(NC2CC(=O)N(c3ccc(Cl)c(C(F)(F)F)c3)C2=O)cc1 (stereo unspecified),3,6.0*,0,15,0,-8
CCOC(=O)C(C)NC(=O)CCc1nnc2ccc(N3CCC(C)CC3)nn12 (stereo unspecified),4,5.4*,0,3,0,-3
SMILES,MITF primary,GPR151 activ,FBW7 act,TEAD-YAP inh,GPR151 conf act,GPR119 ag
Nc1ccccc1-c1nc2ccccc2[nH]c1=O,4,5.9*,0,-55,-2,-16
CCc1cccc(CC)c1NC(=O)C1CC(=O)N(c2ccccc2OC)C1 (stereo unspecified),-1,8.6*,0,-4,0,12
O=C(Nc1ccc(Cl)cc1)c1cc(Cl)ccc1[N+](=O)[O-],-6,-1,0,7,nt,nt
CC(C)c1nnc(C2CCN(C(=O)Cn3c(=O)oc4ccccc43)CC2)o1,-11,9.7*,0,11,1,0
NS(=O)(=O)c1ccc(CCNC(=O)CSc2nc(NC3CCCCC3)c3ccccc3n2)cc1,4,5.1*,0,2,-1,-4
CCOc1ccccc1OCCN1CCCCC1,39,0,1,-5,nt,nt
COc1ccc(/C=N/NC(=O)COc2ccc3ccccc3c2)cc1O,4,-1,0,-5,nt,nt
COc1cc([N+](=O)[O-])ccc1NC(=O)c1oc(=O)c2ccccc2c1-c1ccc(C)cc1,9,5.7*,0,-5,0,16
CC1=CN2C(=NC(=O)CC2(C)C(=O)N(CC(=O)NC(C)(C)C)C2CCCC2)C=C1 (stereo unspecified),14,0,1,6,nt,nt
CCCn1cnc2sc(C(=O)Nc3ccccc3OC)c(C)c2c1=O,0,11*,0,-8,-1,-12
O=C(NCCCN1CCOCC1)c1cn(-c2ccccc2)nc1-c1ccccc1,12,-1,0,5,nt,nt
Cc1nc(N2CCOCC2)c2c(C)c(C(=O)Nc3cccc(C(F)(F)F)c3)sc2n1,-5,5.8*,0,6,-1,-14
CSc1nc(N)nc(SCC(=O)c2ccccc2)c1C#N,-9,0,0,-22,nt,nt
COc1ccccc1C(=O)Nc1ccc2c(C)cc(=O)oc2c1,13,17*,0,-65,-1,-6
Cc1ccc(S(=O)(=O)NCC(=O)NCC(=O)NN=C2CCCCC2)cc1,5,0,0,3,nt,nt
COc1ccccc1C(=O)N1CCN(Cc2ccc3ccccc3c2)CC1,45,0,0,22,nt,nt
Cc1cc(C)cc(Oc2c(C(F)(F)F)oc3c(CN4CCCCC4)c(O)ccc3c2=O)c1,14,-2,0,-3,nt,nt
COc1cc(Nc2ccnc(N3CCc4ccccc4C3)n2)cc(OC)c1OC,4,6.8*,0,5,0,18
O=[N+]([O-])c1cc(C(F)(F)F)ccc1NCCNCCO,-7,0,0,12,nt,nt
CCOC(=O)/C=C/c1ccco1,14,0,0,-3,nt,nt
COc1cc(NS(=O)(=O)c2c(C)nc3sccn3c2=O)cc(OC)c1,2,1,1,0,nt,nt
NC(=O)C1CCN(CC(=O)Nc2ccc(N3CCOCC3)cc2)CC1,2,5.9*,0,9,0,7
O=C(c1ccco1)N1CCC(N2CCN(c3ccccc3)CC2)CC1,21,-2,0,-3,nt,nt
CCCCN(CC)C(=O)c1c[nH]c2ccc(S(=O)(=O)N(C)c3ccc(Cl)cc3F)cc2c1=O,0,8.3*,0,6,0,-11
FC(F)(F)c1ccc(Cn2cnc3c(NC4CCN(Cc5ccccc5)CC4)nc(-c4csc5ccccc45)nc32)cc1,-3,7.0*,0,8,0,3
